Drawing on PubChem BioAssay (NCATS), this text covers Potency for 40 molecules.

A number with no mark means an inactive call. Calls of active or inactive are those of the source. No rule for the calls is given here.
Potency is read from the fitted curve at half-maximal effect.

For this test, the system named is HIV-1 nucleocapsid protein NCp7 (binding to TG oligonucleotide). Nature of the test: HIV Nucleocapsid (AID 346).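 Also: potency is for inhibitors that block NC binding and lower polarization.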 To be noted: HIV-1 NC / fluorescein-TGTGTGTG probe, fluorescence polarization. A digest of the protocol:
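Fluorescence polarization binding of 100 nM HIV-1 NC to 10 nM fluorescein-labelled TG4xF oligonucleotide. Buffer was Hepes pH 7.5 with 250mM NaCl, 1uM ZnCl2, TCEP and 2-mercaptoethanol. Compounds were incubated 1 hr at room temperature before the read.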
In general terms: In fluorescence polarisation assays a small probe gives low polarisation when free and higher when bound to something large.
Turning to `CN(C)c1ncc2nc(CCc3ccccc3)c(=O)n(C[C@H]3CCCO3)c2n1`, the Potency was above 20 µM. In the case of `CS(=O)(=O)N1CCC[C@@]2(CCN(c3ccncc3)C2)C1` it was above 20 µM; in that of `CC(=O)NCCNc1ncnc2ccc(-c3cccc(NS(C)(=O)=O)c3)cc12`, above 20 µM.

In the case of `c1ccc(CNc2cc(-c3cccnc3)ncn2)cc1`, the Potency was above 20 µM.

With `COc1ccc(-n2c(=O)cnc3cnc(N4CCOCC4)nc32)cc1`, the Potency was above 20 µM. The value for `Cc1noc(C)c1C(=O)N1CCC[C@@]2(CCN(c3cccc(-c4ccccc4)c3)C2)C1` was above 20 µM; that for `O=C(c1cnccn1)N1CCC2(CC1)CCN(c1ncccn1)CC2` was above 20 µM. In the case of `O=S(=O)(c1ccccc1)N1CCC2(CC1)CN(c1ccccc1)C2` it was above 20 µM; in that of `FC(F)(F)c1ccccc1-c1cc(NCCN2CCOCC2)ncn1`, above 20 µM; in that of `O=C(c1cc(C(F)(F)F)cc(C(F)(F)F)c1)N1CCC2(CC1)CN(c1ccncc1)C2`, above 20 µM. The value for `Cc1cnc(CNc2ncnc3ccc(-c4ccccc4Cl)cc23)cn1` was above 20 µM; that for `Cc1cnc(CNc2ncncc2-c2ccccc2Cl)cn1` was above 20 µM.

`COc1cccc(-c2cc(NCc3ccccc3)ncn2)c1`: the Potency is above 20 µM. The value for `COc1ccc(-n2c(=O)cnc3cnc(N(C)C)nc32)cc1` was above 20 µM; that for `O=c1c(CCc2ccccc2)nc2cnc(N3CCOCC3)nc2n1-c1ccccc1` was above 20 µM; that for `O=C(c1cccc(F)c1)N1CCC2(CC1)CN(c1ccccn1)C2` was above 20 µM. The value for `Cn1cccc1C(=O)N1CCC[C@@]2(CCN(c3ncccn3)C2)C1` was above 20 µM; that for `COc1ccccc1CCn1c(=O)c(-c2cccc(F)c2)nc2cncnc21` was above 20 µM; that for `CC(=O)N1CCC2(CCCN(c3ccc(-c4ccccc4)cc3)C2)CC1` was above 20 µM. Consider `COc1ccc(-c2nc3cnc(N4CCOCC4)nc3n(C3CC3)c2=O)cc1`, for which the Potency is above 20 µM. In the case of `COc1ccc(-n2c(=O)c(CCc3ccccc3)nc3cnc(N4CCNCC4)nc32)cc1` it was above 20 µM; in that of `COc1ccc2[nH]cc(CCNc3ncnc4ccc(-c5cccnc5)cc34)c2c1`, above 20 µM; in that of `CC(=O)NCCNc1cc(-c2ccccc2C)ncn1`, above 20 µM. In the case of `COc1ccc(-n2c(=O)c(C)nc3cnc(N(C)C)nc32)cc1` it was above 20 µM; in that of `Cc1nc2cnc(N3CCNCC3)nc2n(Cc2ccc(F)cc2)c1=O`, above 4 µM. The value for `CC(C)NC(=O)N1CCCC2(CCN(C(=O)c3ccncc3)CC2)C1` was above 20 µM.

Consider `N#CCCn1c(=O)c(-c2cc(F)cc(F)c2)nc2cnc(Oc3cccc(Cl)c3)nc21`, for which the Potency is above 20 µM. In the case of `COc1ccc(NC(=O)N2CCC3(CC2)CCN(C(=O)c2cccc(F)c2)CC3)cc1` it was above 20 µM; in that of `N#Cc1cccc(-c2cc(-n3ccnc3)ncn2)c1`, above 20 µM; in that of `COc1ccc(-c2nc3cnc(N4CCOCC4)nc3n(CCC#N)c2=O)cc1`, above 20 µM. In the case of `COc1ccc(Oc2ncc3nc(-c4cccs4)c(=O)n(CCC#N)c3n2)cc1` it was above 20 µM; in that of `CS(=O)(=O)Nc1cccc(-c2nc(NCc3cccs3)c3ccccc3n2)c1`, above 20 µM; in that of `COc1ccc(-c2nc3cnc(N4CCOCC4)nc3n(-c3ccccc3)c2=O)cc1`, above 20 µM. In the case of `CCNc1ncc2nc(C)c(=O)n(-c3ccc(OC)cc3)c2n1` it was above 20 µM.

On to `N#Cc1cccc(NC(=O)N2CC[C@@]3(CCCN(C(=O)c4cc(C(F)(F)F)cc(C(F)(F)F)c4)C3)C2)c1`, for which the Potency was above 20 µM. As for `Cc1noc(C)c1C(=O)N1CCC2(CCCN(C(=O)Nc3cccc(C#N)c3)C2)CC1`, the Potency is above 20 µM. The value for `Cc1ccccc1-c1nc(N(C)C)c2ccccc2n1` was above 20 µM; that for `O=C(c1ccco1)N1CCC2(CC1)CN(c1ccccn1)C2` was above 20 µM. For the molecule `COc1cccc(Nc2ncc3nc(-c4cccs4)c(=O)n(-c4ccccc4)c3n2)c1`, the Potency is 6.57 µM (active). The value for `CCNc1ncc2nc(-c3ccccc3)c(=O)n(C)c2n1` was above 20 µM.
